# In PubChem BioAssay (NCI):
# Compounds without any hit were thinned out: in the full panel of roughly 79,000, 15% have a hit. Unmarked numbers belong to inactive results. The source made the active and inactive calls. Rule as the data show it: active = growth inhibition above about 70%; inactive = the rest.
# Test: NCI Yeast Anticancer Drug Screen. Data for the mlh1 rad18 strain (AID 175)
# Conditions: S. cerevisiae mlh1 rad18 strain growth inhibition; at 50.0 µM; active compounds read high
# Method in brief: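 Steps: expose repair-defective yeast to compound; measure growth; express inhibition against vehicle-treated controls.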
row,Compound,growth inhibition
1,Clc1cc2n[nH]nc2c(Cl)c1Cl,93.3% (active)
2,NSc1ccc(N)s1,58.6%
3,O=C1C2=C(CCCC2)C(=O)C(Cl)C1Cl (centres undefined),99.5% (active)
4,O=C(COc1ccc2ccccc2c1)NC1c2ccccc2Oc2ccccc21,63%
5,COc1ccc(-c2cc(-c3ccco3)c(C#N)c(=S)n2C2OC(CO)C(O)C(O)C2O)cc1 (centres undefined),4.1%
6,Clc1cccc(Cl)c1C(Nc1nncs1)Nc1nncs1,97.3% (active)
7,COC([C@@H](OC(=O)c1ccccc1)[C@H](OC(=O)c1ccccc1)C(O)COC(=O)c1ccccc1)n1cc(C)c(=O)[nH]c1=O (some centres undefined),67.3%
8,C1=C(c2c(-c3ccccc3)[nH]c3ccccc23)Cc2ccccc21,54.8%
9,CC12C(=O)OC(=O)C1C1c3ccccc3C2c2ccccc21 (centres undefined),88% (active)
10,O=C(N/C(=C\c1ccc(/C=C(\NC(=O)c2ccccc2)c2nc3ccccc3s2)cc1)c1nc2ccccc2s1)c1ccccc1,83.8% (active)
11,COS(=O)c1cc(Cl)cc(Cl)c1OC(=O)CSSCC(=O)Oc1c(Cl)cc(Cl)cc1S(=O)OC (centres undefined),99% (active)
12,COc1cc2c3c(c4ccc(OC)c(OC)c4c2cc1OC)CN1CCC[C@@H]1C3,88.5% (active)
13,N#CSC#CCCC#CSC#N,88.9% (active)
14,Nc1nc(-c2ccc(Cl)cc2)c(N=Nc2ccc(Br)cc2)s1,98.5% (active)
15,CC(=O)C(C(C)=O)C1C=CC=CC=C1,96.9% (active)
16,CCCCN(C(=O)c1ccccc1)C1CCC(=O)c2[nH]c3ccccc3c21 (centres undefined),69.5%
17,S=C(Nc1ccc(Cl)c(Cl)c1)N1c2ccccc2-n2cccc2C1c1cccnc1 (centres undefined),87.8% (active)
18,O=C1CCC(Cc2ccc(C(F)(F)F)cc2)C(=O)N1 (centres undefined),6.6%
19,Oc1cc(O)c2c(c1)OC(c1ccc(O)c(O)c1)C(OC1(c3cc(O)c(O)c(O)c3)Oc3cc(O)cc(O)c3C(O)C1O)C2 (centres undefined),42.5%
20,Cc1cccc(N=Nc2ccc(O)cc2)c1,99.3% (active)

row,Compound,growth inhibition
1,Cc1c2c(c(C)c3c4c(oc13)CCCC4)C=NCC2,80.1% (active)
2,CCOC(=O)C(=CCC1NCCc2c1[nH]c1ccccc21)C(=O)OCC (centres undefined),91.6% (active)
3,CCOC(=O)C1=C(c2ccccc2)SC(c2ccccc2)N(C(C)C)C1=O (centres undefined),88.1% (active)
4,CN(C)CCCNc1cc(/C=C/c2ccc([N+](=O)[O-])cc2)nc2ccccc12,91.1% (active)
5,CC(CN(C)C)C(=O)c1cn(C)c2ccccc12 (centres undefined),70.2% (active)
6,Nc1ccccc1/C=C/c1c[nH]c2ccccc12,97.3% (active)
7,Cc1c(CNc2ccc(Cl)c(Cl)c2Cl)cnc2nc(N)nc(N)c12,-36.1%
8,O=C(c1cccs1)N(C(=S)N1CCN(c2ccccn2)CC1)c1ccccc1,63.8%
9,COc1ccccc1/C=C1\NC(=S)N(/C=C2\C(=O)Oc3ccccc3C2=O)C1=O,85.9% (active)
10,Cc1cc(O)c(C)c(C)c1N=Nc1ccccc1,87.5% (active)
11,O=S1CCS(=O)C1c1ccccc1 (centres undefined),37.7%
12,Cc1ccc2nc(-c3ccc(N)cc3)sc2c1,41.3%
13,CC1OC(OC2C(Oc3c(-c4ccc(O)c(O)c4O)oc4cc(O)ccc4c3=O)OC(CO)C(O)C2O)C(O)C(O)C1O (centres undefined),-10.7%
14,O=C(OCc1ccccc1CN1CCOCC1)c1cccc(Br)c1,6.65%
15,C=CCOCC(C)OC(=O)C(C)C (centres undefined),63.2%
16,CC(C)(C)OC(=O)N[C@H]1CC2(C=C(Cl)C(=O)C(Cl)=C2)OC1=O,81% (active)
17,CC(Nc1ccc(Cl)c(Cl)c1)c1ccncc1 (centres undefined),82.6% (active)
18,COc1ccccc1/C=C(\NC(=O)c1ccccc1)c1nc2ccccc2[nH]1,96.4% (active)
19,CCCCCCC(O)(CCCCCC)CCCCCC,44.1%
